Composite z-score and z-score data for 5 molecules are collected here from PubChem BioAssay.

The source made the active and inactive calls.

Assay [1] is described as follows: small molecules captured by biotinylated probe aFSTL3 – biochemical, small-molecule microarray, fluorescence 635/667, stem cell growth factor project, primary screen (AID 1064).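 Further: measures binding of the biotinylated anti-FSTL3 antibody to printed compounds.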 To be noted: higher = more signal.
Assay [2] can be described thus: binders from COS7 lysate, DM2A8 probe, primary screen, torsin A project, cell lysate, small-molecule microarray, fluorescence 635/667 (AID 1065). To be noted: higher = more signal, COS7 lysate expressing mutant human TOR1A.
Assay [3] can be described thus: small molecules captured by biotinylated probe aFGF2 – biochemical, small-molecule microarray, fluorescence 635/667, stem cell growth factor project, primary screen (AID 1067).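 Further: measures binding of biotinylated aFGF2 protein to printed compounds on slides; z-score merges feature fluorescence and signal-to-noise across triplicate slides.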 The note with it: higher = more signal.
The nature of assay [4]: small molecules captured by biotinylated probe aFGF10 – biochemical, small-molecule microarray, fluorescence 635/667, stem cell growth factor project, primary screen (AID 1071).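 Further: score merges 667 nm spot intensity and signal to noise from triplicate slides.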 To be noted: higher = more signal.
The target in assay [5] is Neurogenic locus notch homolog protein 2 (Homo sapiens) (UniProt Q04721). The assay can be described thus: small molecules binding Notch2 protein – biochemical, small-molecule microarray, 635 nm fluorescence, stem cell growth factors, primary screen (AID 1073). To be noted: higher = more signal.
For assay [6], the target named is Pro-neuregulin-1, membrane-bound isoform (Homo sapiens) (UniProt Q02297). In words: small molecules binding neuregulin-1 protein – biochemical, small-molecule microarray, fluorescence 635/667, psychiatric disease protein project, primary screen (AID 1075).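 Further: score combines 667 nm spot fluorescence with signal to noise.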 To be noted: NRG1 binding, 635 nm fluorescence, higher = more signal.
The test system of assay [7] is Neuregulin-1 EGF-like domain. In words: small molecules binding NRG1 EGF domain – biochemical, small-molecule microarray, 635 nm fluorescence, primary screen (AID 1081).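 Further: binding of the protein to compounds printed on small-molecule microarray slides.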 To be noted: higher = more signal.
Assay [8] in a line: FRG1 expression reporter modulators in myotubes – cell-based, C2C12 myotubes, firefly/Renilla luciferase, luminescence, FRG1 inhibition for FSHD, primary screen (AID 1084). To be noted: FRG1 promoter luciferase, higher = more signal, called active from +8 up or from −8 down.
The nature of assay [9]: small molecules captured by biotinylated probe aFST – biochemical, small-molecule microarray, fluorescence 635/667, stem cell growth factor project, primary screen (AID 1086).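 Further: score merges 667 nm fluorescence with signal-to-noise of each printed compound spot.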 To be noted: higher = more signal.
Assay [10] in a line: binders of probe aHhip on microarray, primary screen, stem cell growth factor project, biochemical, small-molecule microarray, fluorescence 635/667 (AID 1087).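 Further: score merges spot fluorescence at 667nm with spot signal to noise ratio.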 The note with it: higher = more signal.
The test system of assay [11] is PRMT1 (protein arginine N-methyltransferase 1). In words: small molecules binding arginine methyltransferase PRMT1 – biochemical, small-molecule microarray, 635 nm fluorescence, primary screen (AID 1088).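 Further: binding of Prmt1 protein to compounds spotted on small-molecule microarray slides.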 To be noted: higher = more signal.
Assay [12] in a line: growth effects on S. cerevisiae YJM789 – YJM789 clinical isolate, OD600, 24 h, basal, primary screen (AID 1089).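 Further: growth of clinical yeast isolate S. cerevisiae YJM 789 seeded 1000 cells per well; test concentration not given here.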 To be noted: higher = more signal, called active from +8 up or from −8 down.
Assay [13] can be described thus: S. pombe growth modifiers, basal conditions – strain 972, OD600, 24 h, no modulator, primary screen (AID 1090).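 Further: basal condition with compound alone and no growth modifier present; test concentration not given here.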 To be noted: S. pombe 972 growth, higher = more signal, called active from +8 up or from −8 down.
The nature of assay [14]: budding yeast growth modifiers under rapamycin – strain BY4716, OD600, 96 h, primary screen (AID 1091). Further: test concentration not given here. The note with it: S. cerevisiae BY4716 + rapamycin, higher = more signal, called active from +8 up or from −8 down.
Assay [15] concerns the target Torsin-1A-interacting protein 2 (Homo sapiens) (UniProt Q8NFQ8). The assay can be described thus: small molecules binding lysate-expressed LULL1 – cell lysate, human LULL1 lysate, 635/667 nm fluorescence, primary screen (AID 1092).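 Further: probe is lysate of COS7 cells overexpressing human LULL1; score merges per-feature 667 nm fluorescence with signal-to-noise.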 To be noted: small-molecule microarray, hLULL1 lysate binding, 635 nm fluorescence; higher = more signal.
Assay [16] can be described thus: optical density change of DRC41 E. coli – strain DRC41, OD650, 24 h, E. coli filamentation project, primary screen (AID 1093).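 Further: MC1000 strain lacking acrAB efflux and sulA so SOS filamentation is blocked; test concentration not given here.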 The note with it: E. coli DRC41 growth, higher = more signal, called active from +8 up or from −8 down.
Assay [17] is described as follows: probe aLefty2 binding to arrayed compounds – biochemical, biotinylated probe, 635/667 nm fluorescence, primary screen (AID 1094).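 Further: score merges spot fluorescence near 667 nm with spot signal-to-noise ratio.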 To be noted: small-molecule microarray, higher = more signal.
Assay [18] has as its system Noggin (protein binding on small-molecule microarray). The assay can be described thus: small molecules binding Noggin protein – biochemical, 635/667 nm fluorescence, primary screen (AID 1095).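 Further: score merges 667 nm feature fluorescence with signal to noise over triplicate slides.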 The note with it: 635 nm fluorescence, higher = more signal.
Assay [19] has as its target Neurogenic locus notch homolog protein 3 (Homo sapiens) (UniProt Q9UM47). In words: small molecules binding NOTCH3 protein – biochemical, 635/667 nm fluorescence, primary screen (AID 1096). To be noted: small-molecule microarray, 635 nm fluorescence, higher = more signal.
Assay [20] can be described thus: probe aEGFR binding to arrayed compounds – biochemical, biotinylated probe, 635/667 nm fluorescence, primary screen (AID 1097).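 Further: probe is a biotinylated anti-EGFR antibody binding compounds printed on slides; score combines fluorescence near 667 nm and signal to noise of each spot.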 The note with it: small-molecule microarray, higher = more signal.

Chain of Torsin-1A-interacting protein 2 (Homo sapiens) (Q8NFQ8 whole entry, looked up): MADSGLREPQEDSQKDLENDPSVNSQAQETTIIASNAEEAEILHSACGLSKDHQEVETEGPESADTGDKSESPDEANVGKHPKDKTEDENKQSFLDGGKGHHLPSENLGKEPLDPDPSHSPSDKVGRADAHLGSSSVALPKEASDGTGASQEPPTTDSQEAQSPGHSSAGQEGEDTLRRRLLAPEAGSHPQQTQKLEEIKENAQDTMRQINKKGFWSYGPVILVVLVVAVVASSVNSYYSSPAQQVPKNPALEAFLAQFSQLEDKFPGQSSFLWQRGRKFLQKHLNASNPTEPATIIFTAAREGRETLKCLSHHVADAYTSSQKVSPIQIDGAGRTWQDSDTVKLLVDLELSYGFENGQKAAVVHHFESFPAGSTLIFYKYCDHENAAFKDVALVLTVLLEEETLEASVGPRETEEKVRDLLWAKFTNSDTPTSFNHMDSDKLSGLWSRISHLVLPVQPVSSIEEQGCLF
Chain of Neurogenic locus notch homolog protein 2 (Homo sapiens) (Q04721 whole entry, looked up, canonical isoform): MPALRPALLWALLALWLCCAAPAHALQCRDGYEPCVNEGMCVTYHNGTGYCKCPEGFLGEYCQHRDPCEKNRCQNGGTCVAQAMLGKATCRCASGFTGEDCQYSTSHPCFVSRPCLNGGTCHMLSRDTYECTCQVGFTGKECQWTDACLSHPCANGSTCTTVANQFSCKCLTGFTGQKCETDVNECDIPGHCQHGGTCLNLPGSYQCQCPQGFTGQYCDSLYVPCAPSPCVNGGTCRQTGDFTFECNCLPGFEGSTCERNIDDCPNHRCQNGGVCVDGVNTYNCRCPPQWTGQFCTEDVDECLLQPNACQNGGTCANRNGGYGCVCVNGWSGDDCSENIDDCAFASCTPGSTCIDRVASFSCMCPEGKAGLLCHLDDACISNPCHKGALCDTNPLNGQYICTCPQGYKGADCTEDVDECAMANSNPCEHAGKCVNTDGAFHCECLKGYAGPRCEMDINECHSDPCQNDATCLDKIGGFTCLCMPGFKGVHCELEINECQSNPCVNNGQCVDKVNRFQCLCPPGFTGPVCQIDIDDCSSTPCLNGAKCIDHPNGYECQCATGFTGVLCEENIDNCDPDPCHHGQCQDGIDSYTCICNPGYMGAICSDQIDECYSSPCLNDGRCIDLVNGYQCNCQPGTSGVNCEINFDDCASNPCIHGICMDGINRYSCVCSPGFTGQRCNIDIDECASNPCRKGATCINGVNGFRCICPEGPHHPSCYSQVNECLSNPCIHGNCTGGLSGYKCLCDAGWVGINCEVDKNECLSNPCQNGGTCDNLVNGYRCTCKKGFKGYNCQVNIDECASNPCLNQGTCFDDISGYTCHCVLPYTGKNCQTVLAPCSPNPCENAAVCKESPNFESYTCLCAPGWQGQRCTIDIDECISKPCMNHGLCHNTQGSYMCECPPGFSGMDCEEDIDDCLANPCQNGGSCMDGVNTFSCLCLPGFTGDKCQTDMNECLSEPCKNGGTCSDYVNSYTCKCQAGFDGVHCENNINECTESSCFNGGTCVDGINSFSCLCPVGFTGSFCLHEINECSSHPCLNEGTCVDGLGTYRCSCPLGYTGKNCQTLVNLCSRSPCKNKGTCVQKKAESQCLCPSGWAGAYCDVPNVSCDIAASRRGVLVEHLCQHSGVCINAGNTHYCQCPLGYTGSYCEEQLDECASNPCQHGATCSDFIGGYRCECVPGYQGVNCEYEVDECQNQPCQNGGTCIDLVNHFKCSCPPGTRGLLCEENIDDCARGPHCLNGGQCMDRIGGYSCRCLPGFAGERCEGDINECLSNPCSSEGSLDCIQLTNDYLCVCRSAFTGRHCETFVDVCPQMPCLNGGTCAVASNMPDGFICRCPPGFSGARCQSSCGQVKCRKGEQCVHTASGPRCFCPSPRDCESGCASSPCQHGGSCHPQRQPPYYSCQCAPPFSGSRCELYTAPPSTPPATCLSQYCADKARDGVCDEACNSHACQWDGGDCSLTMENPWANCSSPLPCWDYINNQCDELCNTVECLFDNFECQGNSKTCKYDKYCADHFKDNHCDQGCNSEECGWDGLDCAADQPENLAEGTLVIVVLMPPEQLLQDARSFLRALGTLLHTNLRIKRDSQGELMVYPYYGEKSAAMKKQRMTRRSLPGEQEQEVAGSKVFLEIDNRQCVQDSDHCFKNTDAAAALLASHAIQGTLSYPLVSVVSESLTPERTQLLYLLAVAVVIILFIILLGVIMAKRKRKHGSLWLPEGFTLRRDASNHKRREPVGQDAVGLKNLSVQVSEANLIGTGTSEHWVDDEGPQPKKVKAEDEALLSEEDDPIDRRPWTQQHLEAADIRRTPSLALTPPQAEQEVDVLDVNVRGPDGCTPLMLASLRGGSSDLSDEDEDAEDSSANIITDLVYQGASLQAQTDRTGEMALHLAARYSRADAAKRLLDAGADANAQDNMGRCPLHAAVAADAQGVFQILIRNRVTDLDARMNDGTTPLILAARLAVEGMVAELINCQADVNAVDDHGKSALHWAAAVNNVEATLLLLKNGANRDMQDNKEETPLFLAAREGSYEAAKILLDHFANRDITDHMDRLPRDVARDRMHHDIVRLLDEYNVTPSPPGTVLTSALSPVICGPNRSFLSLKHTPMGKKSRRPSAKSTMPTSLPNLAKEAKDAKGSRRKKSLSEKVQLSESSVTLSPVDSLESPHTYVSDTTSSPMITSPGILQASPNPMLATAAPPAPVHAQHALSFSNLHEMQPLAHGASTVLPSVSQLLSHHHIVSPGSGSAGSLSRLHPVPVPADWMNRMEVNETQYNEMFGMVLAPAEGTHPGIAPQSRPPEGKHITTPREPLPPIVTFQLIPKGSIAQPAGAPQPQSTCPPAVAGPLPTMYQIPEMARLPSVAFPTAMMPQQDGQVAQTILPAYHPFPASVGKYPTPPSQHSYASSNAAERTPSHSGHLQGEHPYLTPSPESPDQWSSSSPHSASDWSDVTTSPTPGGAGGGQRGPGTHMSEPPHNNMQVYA
Chain of Pro-neuregulin-1, membrane-bound isoform (Homo sapiens) (Q02297 whole entry, looked up, the tested form may be a part, canonical isoform): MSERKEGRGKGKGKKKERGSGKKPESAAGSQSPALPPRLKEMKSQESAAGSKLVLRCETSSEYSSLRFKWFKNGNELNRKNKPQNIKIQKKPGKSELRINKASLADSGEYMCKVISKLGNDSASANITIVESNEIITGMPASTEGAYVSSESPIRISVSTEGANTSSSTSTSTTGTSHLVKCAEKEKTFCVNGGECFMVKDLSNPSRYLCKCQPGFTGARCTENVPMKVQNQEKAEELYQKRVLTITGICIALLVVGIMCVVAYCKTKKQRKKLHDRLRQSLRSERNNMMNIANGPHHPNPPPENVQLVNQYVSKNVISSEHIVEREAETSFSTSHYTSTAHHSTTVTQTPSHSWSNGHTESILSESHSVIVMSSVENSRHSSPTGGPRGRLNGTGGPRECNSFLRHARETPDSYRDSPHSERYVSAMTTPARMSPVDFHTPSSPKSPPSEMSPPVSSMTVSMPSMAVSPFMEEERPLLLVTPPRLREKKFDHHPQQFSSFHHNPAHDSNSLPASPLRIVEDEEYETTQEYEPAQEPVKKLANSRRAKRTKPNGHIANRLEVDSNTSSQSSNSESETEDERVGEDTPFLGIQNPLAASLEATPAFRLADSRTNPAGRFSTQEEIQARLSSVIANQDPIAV

For the molecule `COC(=O)c1c2oc(c1C(=O)OC)C(=O)N(C)Cc1cn(nn1)C[C@H](Cc1ccccc1)NC(=O)N[C@H](CO)CC2`, the composite z-score in assay [1] was -0.239; in [2], -0.705; in assay [3] it was -0.174; in assay [4], -0.248; in [5], -0.867; in assay [6], -0.638. Also, the composite z-score in assay [7] is -0.717; in assay [9], -0.276; in assay [10] it was 0.0854; in assay [11] it was -0.929; in assay [15] it was -0.609; in [17] it was -0.174. Moreover, the composite z-score in assay [18] is -0.244; in assay [19] it was 0.15; in assay [20], -0.154. In addition, the z-score in assay [8] was -0.161 (inactive); in assay [12], 1.23 (inactive); in assay [13] it was 0.914 (inactive); in [14], 0.556 (inactive); in assay [16], -0.666 (inactive).
Turning to `CC1CC/C=C\[C@H]2OC34C=CCN(c5ccc(Cl)cc5)C(=O)[C@H]3N(CCCCCO)C(=O)[C@]4(C)C2C(=O)O1` (stereo not given in full), the composite z-score was 0.124 in assay [1]; -0.673 in assay [2]; -0.16 in assay [3]; -1.26 in assay [4]; -1.01 in assay [5]; 0.332 in [6]. The composite z-score was 0.429 in assay [7]; -0.999 in assay [9]; -0.0994 in assay [10]; -0.318 in assay [11]; -1 in assay [15]; -0.233 in assay [17]. Further, the figures for the composite z-score in [18], in [19] and in assay [20] were -1.33, -0.394 and -0.302, respectively. In addition, the z-score in assay [8] was 0.581 (inactive); in assay [12], 0.184 (inactive); in assay [13] it was 0.177 (inactive); in assay [14] it was -0.166 (inactive); in [16], -0.367 (inactive).
For the molecule `COc1ccc(NC(=O)O[C@H]2[C@H](OC(=O)Nc3ccccc3)[C@@H](OC(=O)Nc3ccccc3)[C@@H](OC)O[C@@H]2CO)cc1`, the composite z-score is -0.279 in assay [1]; 0.672 in assay [2]; -0.017 in assay [3]; 1.27 in assay [4]; 0.754 in assay [5]; 1.6 in assay [6]. For the same molecule, the composite z-score was 1.26 in [7]; 0.23 in [9]; -0.0618 in assay [10]; 1.55 in assay [11]; 3.27 in assay [15]; -0.0666 in assay [17]. In addition, the composite z-score in [18] was 1.62; in assay [19], 0.822; in [20], -0.0054. Also, the z-score in [8] is 0.329 (inactive); in [12], 2.09 (inactive); in assay [13], -0.0554 (inactive); in assay [14], -0.758 (inactive); in [16] it was -0.633 (inactive).
For the molecule `CN(C)CCCCNC(=O)[C@@H]1C[C@@H]2C(=O)N[C@@H](Cc3ccccc3)C(=O)N2[C@@H]1c1cccc(OCCO)c1`, the composite z-score in assay [1] was -0.185; in assay [2], 0.971; in assay [3], 0.0281; in assay [4] it was 0.645; in [5], -0.729; in [6] it was 0.382. Further, the composite z-score in assay [7] was 0.905; in assay [9] it was 0.218; in assay [10], 0.0524; in assay [11], 1.55; in assay [15], 1.5; in assay [17], -0.125. Also, the composite z-score was 1.45 in [18], 1.06 in [19] and -0.131 in assay [20]. For the same molecule, the z-score was 3.35 (inactive) in assay [8]; -5.59 (inactive) in assay [12]; -1.63 (inactive) in assay [13]; -1.09 (inactive) in assay [14]; 2.67 (inactive) in assay [16].
For `C=CCOC(=O)[C@H]1[C@@H]2C(=O)O[C@@H](c3ccccc3)[C@@H](c3ccccc3)N2[C@@H](c2ccc(OCCOC(=O)[C@@H]3C[C@@H]4C(=O)N[C@@H](CCCCNC(C)=O)C(=O)N4[C@@H]3c3ccc(O)cc3)cc2)[C@]12C(=O)Nc1ccc(I)cc12`, the composite z-score in [1] is -0.0041; in [2], 0.689; in assay [3] it was -0.0466; in assay [4], 0.892; in [5] it was 1.43; in [6], 1.23. The composite z-score in [7] is 1.37; in assay [9], 0.257; in assay [10] it was -0.323; in assay [11], 1.52; in assay [15] it was 1.88; in [17], 0.0594. The composite z-score stood at 1.19 in assay [18], 0.981 in assay [19] and 0.117 in assay [20]. Moreover, the z-score in assay [8] is -0.553 (inactive); in assay [12], 1.29 (inactive); in assay [13] it was 0.145 (inactive); in [14], 4.21 (inactive); in assay [16], -0.289 (inactive).
